# This is a sample that favours compounds with a hit; in the whole collection about 1.3% have one here.
# Phagocytosis inh – inhibitors of macrophage phagocytosis, primary screen, imaging, J774A.1 cells, IgG beads | J774A.1 macrophage IgG-bead phagocytosis | inhibition, % at 5 µM | 110,000 compounds, 0.07% hits | AID 1029, 2008;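 active means inhibition above the mean of the plate negative controls plus 5 SD, cut at about 13% in these data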;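 further: phagocytic index as fraction of beads internalized from green versus red external bead signal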
# GALR2 antag – GALR2 antagonists in receptor-expressing cells, primary screen; Galanin receptor type 2 (Homo sapiens), O43603; antagonist mode; inhibition, % at 4 µM; 140,000 compounds, 0.39% hits;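 further: cells stimulated with galanin 1-16 at roughly its EC80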
# Target sequence (O43603 whole entry, looked up): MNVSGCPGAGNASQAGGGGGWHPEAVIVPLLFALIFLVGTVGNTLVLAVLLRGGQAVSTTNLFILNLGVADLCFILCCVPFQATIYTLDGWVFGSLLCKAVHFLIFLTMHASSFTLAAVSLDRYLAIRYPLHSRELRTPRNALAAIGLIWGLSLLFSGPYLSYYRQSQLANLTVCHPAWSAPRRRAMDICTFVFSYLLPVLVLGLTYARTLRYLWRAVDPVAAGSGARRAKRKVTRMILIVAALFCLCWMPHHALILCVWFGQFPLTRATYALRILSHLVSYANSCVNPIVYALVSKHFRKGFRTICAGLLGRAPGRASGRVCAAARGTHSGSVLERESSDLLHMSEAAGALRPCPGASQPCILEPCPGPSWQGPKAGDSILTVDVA
# S1P2 blocker – human S1P2 receptor antagonists, primary screen, cell-based; Sphingosine 1-phosphate receptor 2 (Homo sapiens), O95136; cell-based S1P2 antagonist assay, inhibition at 5 uM; inhibition, % at 5 µM; 97,000 compounds, 0.21% hits; AID 736, 2007; in the data active means inhibition above about 45%;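 further: CRE beta-lactamase reporter cells expressing human S1P2 stimulated with S1P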
# GALR2 ag – GALR2 receptor agonists, primary screen, cell-based; 140,000 compounds, 0.48% hits; activation, % (concentration not given with the values); Galanin receptor type 2 (Homo sapiens), O43603; GALR2-expressing cells, agonist activation read-out; AID 803, 2007; in the data active means activation above about 5%, passing the limit was not always enough
# S1P2 ag – S1P2 receptor agonists, primary screen, cell-based; Sphingosine 1-phosphate receptor 2 (Homo sapiens), O95136; S1P2-expressing cell line, agonist reporter read-out; activation, % at 4.5 µM; 97,000 compounds, 0.46% hits; in the data active means activation above about 16%
# GALR2 ant conf – GALR2 antagonists, retest of hits, confirmation, cell-based; shares compounds with GALR2 antag; GALR2-expressing cells, antagonist mode, inhibition; inhibition, % at 4 µM; 480 compounds, 60% hits; AID 866, 2007;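 further: cells stimulated with galanin at about its EC80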
# BLA inh counter – inhibitors of NFAT-driven beta-lactamase reporter, confirmation, counter-screen for GALR2 antagonist project, CHO NFAT-bla cells, FRET readout; shares compounds with GALR2 antag; AID 867, 2007; inhibition, % at 4.2 µM; thapsigargin-stimulated; 480 compounds, 36% hits;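 active means inhibition above the mean inhibition across tested compounds plus 3 SD, cut at about 27% in these data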
# Numbers stand for hits; . = inactive; / = no result given. Unless noted, no stated cut-off is given here; in the data, active means inhibition above about 27%; inactive means the rest.
SMILES,Phagocytosis inh,GALR2 antag,S1P2 blocker,GALR2 ag,S1P2 ag,GALR2 ant conf,BLA inh counter
O=C(Cc1cccs1)Nc1cccc(-c2nc3cc4ccccc4cc3[nH]2)c1,.,27.5,/,.,/,30.1,.
COc1cccc(CN2C(=O)Nc3ccccc3C(=O)N2C(C)(C)C)c1,.,.,.,.,.,/,/
CCN(CC)CC#CCC(C)(c1ccccc1)c1ccccc1,/,.,.,.,.,/,/
O=C(c1ccc(S(=O)(=O)c2ccc(F)cc2)c([N+](=O)[O-])c1)N1CCCCCC1,.,30.7,/,.,/,37.4,.
CCOc1ccc2c(c1)C(C)=CC(C)(C)N2C(=O)Nc1ccccc1,.,28.7,.,.,.,.,.
O=C(O)/C(=C/c1ccco1)NC(=O)c1ccccc1,.,.,/,.,/,/,/
Cc1ccc[n+](-c2[nH]c(=O)sc2/C=N/NC(=O)c2ccccc2[O-])c1,.,.,/,.,/,/,/
Cc1ccc2[nH]c3c(N4CCc5ccccc5C4)ncnc3c2c1,/,53.7,82.9,.,.,51.5,.
Cc1sc2nc(CSCC(=O)Nc3ccccc3C#N)[nH]c(=O)c2c1C,.,.,/,.,/,/,/
CC(C)(C)C(=O)/C(=C\c1ccc([N+](=O)[O-])cc1)n1cncn1,/,55.9,66.2,.,.,72.6,56.8
CCC(=O)N1CCc2cc(S(=O)(=O)NC(Cc3ccccc3)C(=O)NC3CCCCC3)ccc21 (configuration not stated),.,.,/,.,/,/,/
CCOC(=O)C1(C)NC(c2ccco2)C2C(=O)N(c3ccc(C)cc3)C(=O)C21 (configuration not stated),/,.,.,.,.,/,/
O=C(NC(=S)NCCCN1CCOCC1)c1ccc([N+](=O)[O-])cc1,.,.,/,.,/,/,/
CC[C@@H](NS(=O)(=O)c1ccc(C)cc1)C(=O)Oc1ccc2c3c(c(=O)oc2c1)CCC3,.,.,/,.,/,/,/
C=CCn1c(SCc2csc(-c3ccc(Cl)cc3)n2)nnc1-c1ccccc1OC,.,.,/,.,/,/,/
Cc1cc(Nc2ccccc2)nc(NCc2ccccc2)n1,.,42,/,.,/,50,31
O=C(OCn1ncc(Cl)c(Cl)c1=O)c1cccc(C(F)(F)F)c1,/,46.4,.,.,.,65.7,42.7
CCCC(c1nnnn1Cc1ccco1)N1CCN(C2CCCC2)CC1 (configuration not stated),.,69,/,.,/,.,27
CCCSc1nnc(NC(=O)c2sc3nc(-c4cccs4)ccc3c2N)s1,.,38,55,.,.,.,34
CC1=C(C)CS(=O)N(c2ccc(S(N)(=O)=O)cc2)C1 (configuration not stated),.,29.6,.,.,.,27.8,.
Cn1c(=O)c2c(nc(SCC(=O)Nc3ccccc3)n2C)n(C)c1=O,.,28,/,.,/,.,.
CC(/C=N/NC(=O)c1n[nH]c2c1CCC2)=C\c1ccccc1,.,.,.,.,.,/,/
COc1ccc(C(=O)c2sc3nc(-c4ccccc4)ccc3c2N)cc1,/,32,/,.,/,42,49
O=C(OCc1cnc(Cl)s1)c1ccccc1Cl,/,.,.,.,.,/,/
CCC1(C(=O)OC)NC(c2ccco2)C2C(=O)N(c3ccc(C)cc3)C(=O)C21 (configuration not stated),.,30,.,.,.,.,.
SMILES,Phagocytosis inh,GALR2 antag,S1P2 blocker,GALR2 ag,S1P2 ag,GALR2 ant conf,BLA inh counter
Cc1ccn2c(Nc3ccc4c(c3)OCO4)c(-c3ccccn3)nc2c1,.,30.1,/,.,/,.,.
N#CC(C#N)=C1C=CC=CN1/C(=C\c1ccco1)C(=O)c1ccc(-c2ccccc2)cc1,.,28.2,/,.,/,40.9,33.3
C1=C(CCNc2ncnc3c2[nH]c2ccccc23)CCCC1,.,48,/,.,/,61,.
S=C(c1ccc(-c2ccccc2Cl)o1)N1CCCCC1,.,.,/,.,/,/,/
Cn1c(SCC2CCCCC2)nnc1-c1ccncc1,.,.,/,.,/,/,/
O=C1C(Nc2ccccc2)=C/C(=N/S(=O)(=O)c2cccs2)c2ccccc21,.,88,/,5.5,/,67,71
N#CCSc1nc(-c2ccccc2)c2cc(Cl)ccc2n1,.,.,/,.,/,/,/
Cn1cccc1/C=C1\SC(=O)N(c2ccc(O)cc2)C1=O,.,.,/,.,/,/,/
Cc1c(C(=O)Nc2ccncc2)sc2nc(-c3ccccc3)cn12,.,27.6,/,.,/,.,.
Cc1ccc2c(n1)CC(C)(C)CC2=O,/,.,.,.,.,/,/
COc1cccc(C(=O)NCC(=O)OCc2ccc(F)cc2Cl)c1,.,.,/,.,/,/,/
Cc1ccccc1CS(=O)(=O)c1nnc([C@H](Cc2ccccc2)NC(=O)OC(C)(C)C)o1,.,28,.,.,.,33,56
O=C(O)CCCNC(=O)c1ccccn1,.,.,/,.,/,/,/
N#Cc1cc2c(nc1SCc1nc3ccccc3[nH]1)CCC2,.,28,.,.,.,30,.
Oc1ccc(-c2nc3c4c(ncn3n2)-c2ccccc2CC42CCCC2)cc1,.,.,/,.,/,/,/
C/C(=N\Nc1ccc([N+](=O)[O-])cc1[N+](=O)[O-])C(C)(C)C(C(=O)O)C(=O)O,.,.,/,.,/,/,/
COc1ccc(NS(=O)(=O)Cc2ccccc2Cl)cn1,.,.,.,.,.,/,/
O=C(NCCc1cccs1)C12CN(Cc3ccccc3)CC1C(c1cccc([N+](=O)[O-])c1)=NO2 (configuration not stated),.,.,.,.,.,/,/
CC(C)OCCCNc1ncnc2c1[nH]c1ccccc12,.,39,.,.,.,37,.
O=C(OCn1ncc(Br)c(Br)c1=O)c1ccccc1Cl,.,79,51,.,.,95,97
COc1cc([N+](=O)[O-])cc(CN2CCCCC2)c1O,.,.,.,.,.,/,/
CC(NC(=O)CN(C)Cc1nc2ccccc2c(=O)[nH]1)c1ccccc1 (configuration not stated),.,35.9,.,.,.,.,.
O=C(COc1ccc2c(c1)CCC2)N1CCc2ccccc21,.,.,.,.,.,/,/
Clc1ccc(Nc2nc3ccccc3n3nnnc23)cc1,.,.,.,.,.,/,/
O=C(C1CCCN(CCCc2ccccc2)C1)N1CCCCC1 (configuration not stated),.,.,/,.,/,/,/
SMILES,Phagocytosis inh,GALR2 antag,S1P2 blocker,GALR2 ag,S1P2 ag,GALR2 ant conf,BLA inh counter
Clc1ccc(OCCN2CCN(c3ncnc4sccc34)CC2)cc1,.,40,/,.,/,49,.
O=[N+]([O-])c1ccc(N/N=C/c2c[nH]c3ccccc23)cc1,/,35.9,.,.,.,.,30.4
COc1ccc2c(c1)CCN=C2Cc1ccc(OC)c(OC)c1,.,.,/,.,/,/,/
COc1cccc(Oc2nnnn2-c2ccccc2)c1,.,.,.,.,.,/,/
Cn1c(SCC(=O)Nc2ccc3cn[nH]c3c2)nnc1-c1cccs1,.,29.6,.,.,.,.,.
COCCn1c(C)c(C(=O)O)sc1=S,.,.,.,.,.,/,/
CN(C)c1ccc(NC2=C(Cl)C(=O)c3ccccc3C2=O)cc1,.,41.2,/,.,/,48.5,.
Cc1ccc(N(NC(=O)C(O)(c2ccccc2)c2ccccc2)C(=O)CCl)cc1,.,48.0,/,.,/,37.3,55.6
